From PubChem
IEC-6 cytotox = kills IEC-6 intestinal cells in KLF5 counter-screen. IEC-6 cytotoxicity, luminescence viability. inhibition, % at 5 µM. 0.78% of 290,000 active; in the data active = inhibition above about 22%;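 also: 0% = plate median of test compound wells and 100% = cytotoxic reference compound wells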
APP transl inh = APP translation inhibition | SH-SY5Y APP 5'UTR-luciferase reporter, luminescence | inhibition, % at 2 µM | 0.82% of 190,000 active;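 active = inhibition above a set limit, derived from the sample mean plus 3 SD, cut at about 45% in these data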
aSyn UTR inh = MLPCN primary screen, SNCA 5' untranslated region | alpha-synuclein 5'UTR reporter, inhibitor activity | inhibition, % (tested at 7.5 µM) | 0.82% of 300,000 active; in the data active = inhibition above about 60%;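 also: H4 neuroglioblastoma cells stably carrying SNCA 5'UTR luciferase fusion; 0% = DMSO wells and 100% = positive control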
BaF3 parental = counter-screen for JAK2V617F inhibitors: parental Ba/F3 viability inhibitors | CellTiter-Glo ATP luminescence | 1.1% of 220,000 active | inhibition, % at 5.6 µM;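 active = inhibition above a per-campaign cutoff, the mean inhibition of all tested compounds plus 3 SD, cut at about 27% in these data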;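 also: 0% = DMSO wells and 100% = JAK Inhibitor I control wells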
Ba/F3 V617F tox = loss of viability in JAK2V617F-driven Ba/F3 cells. inhibition, % at 5.6 µM. Ba/F3 EpoR-JAK2V617F viability, ATP luminescence. AID 1446. 1.1% of 220,000 active;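 active = inhibition above the campaign mean plus 3 SD over all tested compounds, cut at about 24% in these data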;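 also: cytokine-independent growth of Ba/F3 cells driven by EpoR plus mutant JAK2; 0% = DMSO-treated cells and 100% = JAK inhibitor I control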
KLF5 inh = kruppel-like factor 5 inhibition. inhibition, % at 5 µM. 0.23% of 290,000 active. DLD-1 KLF5 promoter-luciferase reporter, luminescence. AID 1700;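 active = inhibition above a per-plate limit of that plate's mean compound inhibition plus 3 SD, cut at about 60% in these data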;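 also: 0% = DMSO wells and 100% = LY294002 at 200 µM; higher means less KLF5 promoter-driven luciferase light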
BaF3 tox 2 = parental Ba/F3 viability inhibition for JAK2V617F counter-screen; CellTiter-Glo luminescence; cells kept alive by added IL-3; shares compounds with Ba/F3 V617F tox; inhibition, % at 5.6 µM; 31% of 580 active; AID 1520;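 active = cell growth inhibition above the hit limit set in the earlier mutant JAK2 cell screen, cut at about 27% in these data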;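 also: plate controls were DMSO-treated cells for no effect and JAK Inhibitor I control wells for full effect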
JAK2V617F conf = Ba/F3 EpoR-JAK2V617F viability loss, confirmation; AID 1521; 66% of 580 active; CellTiter-Glo luminescence; shares compounds with Ba/F3 V617F tox; inhibition, % at 5.6 µM;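 active = mean inhibition above the hit cutoff derived in the earlier primary screen, cut at about 25% in these data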;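 also: 0% = DMSO-treated cells and 100% = JAK inhibitor I control wells; higher means lower luminescence from reduced cell ATP and viability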
Numbers without * were called inactive; ? = inconclusive; / = no result shown. In the library only some 2.2% were active in any assay of this set; here they are far more common.

SMILES	IEC-6 cytotox	APP transl inh	aSyn UTR inh	BaF3 parental	Ba/F3 V617F tox	KLF5 inh	BaF3 tox 2	JAK2V617F conf
COc1cc2c(cc1NC(=O)c1cccc([N+](=O)[O-])c1C)oc1ccccc12	5.9	-7.5	-2.6	1.3	53.4*	-1.6	-5.3	4.6
Cc1ccccc1N=Nc1ccc(O)c2ncccc12	-2.5	77.0*	?	0.6	2.5	-6.2	/	/
CCCCCCCCCC(=O)N/N=C(\C)c1cccnc1	-0.1	2.1	-18.8	-0.6	-3.1	-6.2	/	/
COc1ccc(C2NC(=O)NC(C)=C2C(=O)OCC2CCCCC2)cc1OC (stereo unspecified)	3.2	/	2.4	/	/	-0.9	/	/
COc1ccc([N+](=O)[O-])c(S(=O)(=O)c2ccc(Cl)cc2)n1	3.1	/	-22.8	-7.2	43.1*	11.2	1.9	69.9*
O=C(Nc1ccc(N2CCCC2)cc1)c1ccc(Br)o1	1.6	-56.6	-33.4	2.5	2.6	-77.2	/	/
CCOC(=O)Nc1ccc2c(c1)N(C(=O)CCN1CCOCC1)c1ccccc1S2=O (stereo unspecified)	9.6	13.2	-53.4	3.6	40.9*	-48.0	-1.6	23.2
C=CCn1c(CSc2ccccc2[N+](=O)[O-])n[nH]c1=S	6.0	/	9.7	/	/	-22.8	/	/
Cc1ccc(/C=N/NC(=O)c2nnn(-c3nonc3N)c2-c2cccs2)cc1	10.0	/	69.3*	/	/	11.3	/	/
Cc1cc(C)cc(OCC(=O)O/N=C(\N)c2cccnc2)c1	-2.3	/	-6.0	4.1	34.8*	-18.1	-2.3	-2.8
O=S(=O)(Nc1ncccn1)c1ccc(NC(=S)NCc2cccnc2)cc1	-2.5	6.9	9.7	7.6	0.6	-19.1	/	/
CC1=C(C(=O)Nc2ccccc2C(=O)NC2CCCCC2)SCCO1	2.8	/	-0.4	/	/	-6.3	/	/
Cn1ncc([N+](=O)[O-])c1C(=O)n1nnc2ccccc21	2.7	-0.3	/	11.7	3.4	5.5	/	/
O=c1[nH]cc(O)c(=O)[nH]1	0.5	/	19.3	-2.9	3.6	3.5	/	/
Cc1[nH]c2ccc(F)cc2c1CCN(Cc1ccncc1)C(=S)Nc1cccc(F)c1	3.5	20.6	6.0	24.6	26.6*	-23.4	29.3*	46.5*
COc1ccc(NC(=O)CSc2nnc(Cc3ccccc3)c(=O)n2N)cc1OC	/	/	-0.3	/	/	/	/	/
COc1ccc(OCC(O)Cn2c(=N)n(CCN3CCCCC3)c3ccccc32)cc1 (stereo unspecified)	0.9	14.9	/	14.2	34.2*	-23.7	-0.3	19.6
COc1ccc(CCN(C)C(=O)C2CCN(Cc3cccc(OC)c3OC)CC2)cc1OC	2.3	-21.7	25.8	-0.9	31.2*	-22.5	-1.3	-1.8
O=C(OCc1nnc(-c2ccccc2)o1)c1cccc(-n2cnnn2)c1	/	/	-7.4	/	/	/	/	/
Cc1cccc(CS(=O)(=O)c2nnc([C@H](Cc3ccccc3)NC(=O)OC(C)(C)C)o2)c1	19.3	72.2*	-12.1	0.9	43.9*	1.9	11.6	82.2*
COc1ccc(S(=O)(=O)c2ccc(OC)cc2)cc1	0.3	-9.8	-2.6	9.1	0.1	-18.2	/	/
COc1ccc(OC)c(C2CC(=O)c3c([nH]c(C(=O)OC(C)C)c3C)C2)c1 (stereo unspecified)	18.5	94.6*	10.6	11.4	68.4*	3.0	57.5*	89.7*
CCN(c1ccccc1)S(=O)(=O)c1ccc(OC)c(NC(=O)CNCC(C)O)c1 (stereo unspecified)	-3.8	-1.7	20.5	3.8	0.0	-12.4	/	/
Cn1cnc([N+](=O)[O-])c1S(=O)(=O)c1ccc(Cl)cc1	11.0	10.8	18.4	-1.6	26.3*	-1.5	0.9	68.8*
CCOC(=O)c1c(O)c(Cl)c(C)[nH]c1=O	-0.7	-13.4	-15.9	0.4	-2.1	-35.3	/	/
CCS(=O)(=O)CCSc1nc(C)cc(C)c1C#N	-9.9	6.2	20.2	7.1	99.5*	-29.7	-0.7	-7.4
O/N=C(/c1ccc(F)cc1)C1CC1c1c(F)cccc1Cl (stereo unspecified)	-1.0	/	17.5	/	/	-11.3	/	/
COC1(OC)C(/C=C/c2ccc(C)cc2)C(C#N)(C#N)C1(OC)OC (stereo unspecified)	3.3	-1.9	-47.1	1.0	36.7*	-12.1	-1.5	50.3*
Oc1ccc(Br)cc1/C=N/Nc1nc(N2CCCCC2)nc(N2CCOCC2)n1	-1.0	3.1	-24.8	-4.8	-2.4	10.2	/	/
Fc1ccc(CSc2ncnc3sc4c(c23)CCCC4)cc1	-4.5	-3.0	36.0	1.9	99.4*	-26.8	-2.8	-0.5
